Assay outcomes as filed in PubChem BioAssay.
Rows were chosen to be rich in hits. Some 2.9% of all compounds tested hit in one or more screens of this group.
TRPM1 prom inh = inhibitors of MITF-driven TRPM1 promoter in melanoma cells; hit rate 0.83% among 330,000; SK-MEL-5 TRPM1 promoter luciferase, 24 h; inhibition, % at 12.5 µM;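 active = mean inhibition across replicates of 60% or more, whatever share of single replicates reaches that level; inconclusive = some that reach 60%, reason not given; inactive = mean inhibition across replicates below 60%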
MITF act = MITF TRPM1 promoter activation in melanoma cells | SK-MEL-5 TRPM1-promoter luciferase, 24 h; % of positive control, neutral wells = 0 | activation, % at 12.5 µM | hit rate 0.75% among 300,000 | AID 588334;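 active = mean activation of at least 80% with every replicate also reaching 80%; inconclusive = mean reaches 80% but some replicate falls short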;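 also: 0% = neutral control wells and 100% = parthenolide positive control wells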
N-glyco inh = N-linked glycosylation inhibition. AID 588692. reporter increase, % at 12.5 µM. hit rate 0.23% among 360,000. D54 ERlucT glycosylation luciferase reporter, 24 h; percent of 100 nM tunicamycin response;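 active = mean luciferase reporter signal, scaled so untreated is 0 and the glycosylation-blocking control 100, at or above a set limit in every replicate; inconclusive = mean reaches the limit but not every replicate does; inactive = mean below the limit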;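 also: luciferase carries N-glycosylation sites so blocking glycosylation raises the light; 0% = median of neutral control wells and 100% = median of 100 nM tunicamycin wells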
Wnt bcat act = activators of Wnt/beta-catenin signaling; Wnt/beta-catenin reporter cell assay, activator, plate reader; activation, % at 9.35 µM; hit rate 1.2% among 300,000; in the data active = activation above about 30%, passing the limit was not always enough; inconclusive = no clear call, values can overlap the other calls;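 also: 0% = neutral control wells and 100% = positive control wells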
PfHsp90 set2 = reduces growth (ATP signal) of yeast expressing P. falciparum Hsp90 | inhibition, % at 9.4 µM | S. cerevisiae expressing PfHsp90, BacTiter-Glo ATP, 48 h; yeast lacking PDR1 and PDR3 efflux regulators | AID 504621 | hit rate 0.32% among 310,000;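 active = every replicate shows inhibition above about 80%, whatever the replicate mean, limit read from the data; inconclusive = mean inhibition reaches the set limit but some replicate falls short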;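 also: 0% = DMSO neutral controls and 100% = 20 µM radicicol positive controls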
NSD2 HMT inh = inhibitors of human histone methyltransferase NSD2 | O96028 | NSD2 peptide methylation, AlphaScreen, 120 min | inhibition, % at 12.5 µM | hit rate 0.54% among 310,000; in the data active = inhibition above about 50%
Target sequence (O96028 whole entry, looked up): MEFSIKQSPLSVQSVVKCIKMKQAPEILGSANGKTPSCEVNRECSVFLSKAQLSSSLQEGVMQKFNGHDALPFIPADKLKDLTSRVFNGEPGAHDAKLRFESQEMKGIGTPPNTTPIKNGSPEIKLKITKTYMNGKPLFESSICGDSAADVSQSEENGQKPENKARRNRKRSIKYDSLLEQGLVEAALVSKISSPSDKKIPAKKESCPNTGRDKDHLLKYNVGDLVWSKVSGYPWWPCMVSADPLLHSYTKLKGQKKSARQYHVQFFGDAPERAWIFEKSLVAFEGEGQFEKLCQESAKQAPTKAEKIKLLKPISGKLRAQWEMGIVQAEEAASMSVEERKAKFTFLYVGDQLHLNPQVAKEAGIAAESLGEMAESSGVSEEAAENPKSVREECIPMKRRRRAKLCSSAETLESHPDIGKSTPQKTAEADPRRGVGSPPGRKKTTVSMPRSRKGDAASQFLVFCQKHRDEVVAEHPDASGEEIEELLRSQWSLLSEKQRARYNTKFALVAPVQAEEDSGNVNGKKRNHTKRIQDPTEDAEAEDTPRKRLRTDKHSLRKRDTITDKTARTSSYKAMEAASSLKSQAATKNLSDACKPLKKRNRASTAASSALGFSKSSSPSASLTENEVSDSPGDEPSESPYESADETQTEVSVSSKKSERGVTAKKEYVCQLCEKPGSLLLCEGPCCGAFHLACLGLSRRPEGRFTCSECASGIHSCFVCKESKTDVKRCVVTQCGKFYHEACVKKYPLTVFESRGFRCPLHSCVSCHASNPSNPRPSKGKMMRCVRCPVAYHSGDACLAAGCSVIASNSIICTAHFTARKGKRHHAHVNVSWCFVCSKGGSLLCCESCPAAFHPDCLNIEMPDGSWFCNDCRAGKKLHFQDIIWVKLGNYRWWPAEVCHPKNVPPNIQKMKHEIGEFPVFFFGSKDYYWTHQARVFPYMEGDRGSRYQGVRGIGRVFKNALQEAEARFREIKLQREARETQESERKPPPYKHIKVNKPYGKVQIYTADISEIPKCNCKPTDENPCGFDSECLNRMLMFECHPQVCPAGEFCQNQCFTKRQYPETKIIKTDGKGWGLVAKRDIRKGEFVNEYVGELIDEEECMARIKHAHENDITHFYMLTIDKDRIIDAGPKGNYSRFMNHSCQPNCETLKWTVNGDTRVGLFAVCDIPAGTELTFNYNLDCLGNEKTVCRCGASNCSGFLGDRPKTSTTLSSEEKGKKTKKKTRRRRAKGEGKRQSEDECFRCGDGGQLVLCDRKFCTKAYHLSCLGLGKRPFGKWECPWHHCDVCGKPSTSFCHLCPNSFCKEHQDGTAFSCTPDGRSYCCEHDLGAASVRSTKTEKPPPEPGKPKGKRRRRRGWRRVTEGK
Active calls of the source: *; ? = inconclusive; · = no result shown.

SMILES	TRPM1 prom inh	MITF act	N-glyco inh	Wnt bcat act	PfHsp90 set2	NSD2 HMT inh
COc1ccc2cc(-c3cn(C(=O)N(c4ccccc4)c4ccccc4)nn3)ccc2c1	·	·	·	·	·	-3.0
CCOC(=O)C(C)N1C(=O)S/C(=C/c2cc(C)n(-c3ccncc3)c2C)C1=O (stereo unspecified)	1.5	0.1	-2.6	1.2	8.3	3.7
COc1ccsc1S(=O)(=O)Nc1ccc(C(O)(C(F)(F)F)C(F)(F)F)cc1	·	·	·	·	·	-2.3
OCc1cn(-c2ccccc2)nc1-c1cc2ccccc2o1	-75.6	72.6	-5.8	56.8*	5.9	-1.0
CCOc1ccccc1NC(=O)c1nc(S(=O)(=O)Cc2ccccc2)ncc1Cl	78.3*	-77.3	-19.3	-14.8	-58.0	-2.0
c1ccc(-c2ccc3c(n2)CCCN3Cc2ccccn2)cc1	·	·	·	35.5*	·	·
O=C(NCCOc1ccccc1F)C1CC(=O)N(Cc2ccccc2)C1 (stereo unspecified)	3.2	1.4	-1.0	34.4*	·	-1.2
CSc1nnc2c3cc(F)ccc3n(C)c2n1	6.5	·	1.4	1.4	83.5*	-1.9
CCC[C@H]1[C@@H](OC(=O)NCc2cccs2)CC[C@@]23CCCN2C(=O)CCC[C@@H]13	·	·	·	·	·	-2.2
COc1ccc2c(c1)OC[C@H]1[C@H]2N2C(=O)c3cc(OC)ccc3NC(=O)[C@@]2(C)[C@H]1c1ccccc1	16.6	-17.7	23.7	-3.3	112.6*	·
Cc1cc([N+](=O)[O-])ccc1NC(=O)/C=C/c1cccs1	-62.2	70.1	2.5	35.0*	-2.7	0.9
Nc1nc2c(ncn2[C@@H]2O[C@H](C(=O)NCCCc3ccccc3)[C@@H](O)[C@H]2O)c(=O)[nH]1	·	·	·	1.8	·	·
Cc1cccc(Nc2nc(N)c([N+](=O)[O-])c(N3CC(C)OC(C)C3)n2)c1 (stereo unspecified)	6.4	-6.7	-3.4	-2.2	-2.5	46.3
CCOC1=C2CN(S(=O)(=O)c3ccc(C)cc3)C(c3cccc(Cl)c3)CC2NC(c2ccccc2)C1 (stereo unspecified)	·	·	·	-5.9	·	-0.6
CCc1ccc(-c2cc(N)n(-c3ccccc3)n2)cc1	-47.0	54.7	-8.9	9.3	-75.0	-1.6
COc1cc(CNCc2ccccn2)ccc1OCc1ccc(Cl)cc1Cl	-5.9	2.7	-5.3	·	8.5	14.7
Cc1ccc(OCc2cc(C(=O)N3CCCCCCC3)no2)cc1C	-36.3	36.6	1.0	7.2	12.0	-4.7
Cc1[nH]c2ccc(F)cc2c1CCN1C(=O)OC(C)(C)C1(C)O (stereo unspecified)	-2.8	9.4	1.9	38.7*	9.5	2.0
Cn1cccc1C(=O)N1CCN(S(=O)(=O)c2ccc([N+](=O)[O-])cc2)CC1	·	·	·	·	·	1.8
N=c1c2c(-c3ccccc3)c(-c3ccccc3)n(Cc3ccco3)c2ncn1CCCN1CCOCC1	2.9	0.7	-0.7	-1.2	·	22.3
O=C(Nc1ccc(Cl)cc1)c1ccco1	-41.8	45.2	1.0	45.4*	-16.1	-1.4
N#C/C(=C\c1ccc(N2CCOCC2)cc1)c1ccccc1	-143.7	142.5*	-12.2	33.0*	14.9	2.7
COC(=O)Cc1cn(-c2ncc(C(F)(F)F)cc2Cl)c2ccccc12	4.0	-1.0	-0.8	0.5	-6.4	-0.8
N#Cc1ccsc1NC(=O)COC(=O)c1ccc(NC(N)=O)cc1	-79.8	87.2*	-4.5	18.4	·	-2.9
CCCc1cc(NCc2ccccn2)n2nc(C)c(-c3ccccc3)c2n1	13.9	·	-1.5	-0.4	107.1*	-1.1
SMILES	TRPM1 prom inh	MITF act	N-glyco inh	Wnt bcat act	PfHsp90 set2	NSD2 HMT inh
CCOC(=O)c1sc(NC(=O)Nc2ccc(F)cc2)nc1C	-100.6	102.8*	-10.1	-1.8	8.8	-0.6
O=C(/C=C/c1ccccc1)c1ccc2c3c(cccc13)CC2	-36.1	38.3	46.6*	16.8	17.5	0.0
Cc1ccc(O)c(NC(=O)CCC2CCCCC2)c1	-91.8	83.9*	1.6	·	5.0	-2.9
Cc1csc2nc(CSc3nc4ccccc4o3)cn12	-79.4	?	-1.9	34.1*	21.6	2.9
CCOC(=O)c1ccc(-c2ccc(/C=N/NC(=O)CN(c3cccc(C)c3)S(C)(=O)=O)o2)cc1	-6.8	-0.1	28.2*	·	-17.8	-1.8
COc1ccccc1N(Cc1ccccc1)S(=O)(=O)c1cccc(C(=O)NC2CC(C)(C)NC(C)(C)C2)c1	2.6	-2.0	-3.9	-5.2	·	-1.6
COc1cc(C(=O)NC2CCN(C)CC2)ccc1Nc1ncc2c(n1)N(Cc1ccccc1)CCC(=O)N2C	47.3	-46.9	104.8*	?	-22.5	·
O=C(Cc1c(F)cccc1Cl)Nc1ccccc1C(=O)N1CCCCC1	9.1	-9.2	-1.2	-1.0	·	5.7
O=Cc1c(NCc2ccco2)nc2ccccn2c1=O	-2.9	6.1	1.2	5.0	-15.6	7.8
CCNC(=O)COc1ccc(-c2ccccc2)cc1	-42.6	·	-0.6	40.5*	·	-1.3
O=C(Nc1cccc(F)c1)c1cc(S(=O)(=O)N2CCOCC2)ccc1N1CCCC1	3.7	-2.1	28.0*	·	6.9	3.3
Cc1ccc(-n2ncc3c(=O)n(CC(=O)OCc4ccccc4)cnc32)cc1	-10.3	6.1	-0.7	7.4	23.3	1.3
CCOc1ccc(-c2c(C(=O)N/N=C/c3ccccc3)nnn2-c2nonc2N)cc1	12.5	·	-0.2	33.5*	-9.4	-1.8
CNc1nc(-c2ccc3c(c2)CCN3C(=O)c2ccc(F)cc2)cs1	-28.9	32.6	-0.7	-3.8	-1.3	1.1
NC(N)=NS(=O)(=O)c1ccc(NC(=S)NC(=O)c2ccc(Br)cc2)cc1	-5.2	9.1	0.9	-0.5	-23.1	-2.5
CN(C)/C=C/C(=O)/C=C/c1cn(-c2ncc(C(F)(F)F)cc2Cl)c2ccccc12	6.1	-0.1	-4.0	·	120.7*	2.2
Cc1ccc2oc(C(=O)Nc3cc(C)on3)c(C)c2c1	-23.7	21.1	-3.4	42.5*	4.3	-2.1
CCOC(=O)c1c(C)[nH]c(N=Nc2ccccc2Cl)c1C	-62.6	65.2	-9.6	45.9*	-16.9	·
Brc1ccc(-c2noc(C3CCCCC3)n2)cc1	-49.5	57.8	-1.3	55.5*	5.8	·
C#CCOCCOCCOCCNc1nc(N2CCN(C(=O)CCCCCCCCCCNC(=O)Cn3cc(C[C@@H](C)O)nn3)CC2)nc(N2CCN(C(=O)CCCCCCCCCCNC(=O)[C@@H]([C@H](C)CC)n3cc(CCCCCN)nn3)CC2)n1	98.8*	-97.0	-22.6	·	5.0	·
COc1ccc(-c2[nH]ncc2CNC(C)c2ccccc2Cl)cc1F (stereo unspecified)	-24.7	21.3	-1.9	43.3*	7.7	·
Cc1cc(C)c(OCC(=O)OCC(=O)N2CCN(C(=O)c3ccco3)CC2)c(C)c1	1.8	-0.2	1.0	-1.2	-16.8	0.4
CC(=O)c1cccc(NC(=O)CSc2ncc(C(=O)Nc3ccccc3)c(=O)n2C)c1	63.8*	-62.5	30.1*	-2.2	·	-2.7
O=C(COC(=O)Cn1cnc2ccccc21)Nc1ccc2c(c1)C(=O)c1ccccc1C2=O	-25.8	27.1	9.8	59.2*	1.8	8.2
Nc1nc2ccccc2n1C(=O)c1ccco1	-25.9	28.3	-4.3	36.9*	2.5	3.1
CCCCOc1ccc(C(=O)NN2CCOCC2)cc1	-20.3	-4.7	0.6	0.8	-5.1	-2.0
CCOCC(=O)Nc1ccccc1C(=O)N1CCOCC1	-8.9	8.3	0.3	-7.7	5.1	3.9
O=C(NCc1ccccc1)C(=O)Nc1cccc(C(=O)O)c1	62.8*	-59.8	-10.2	6.4	15.2	-4.6
Cn1cccc1C(=O)NC1CCCCCC1	-88.3	95.6*	-0.6	17.2	·	29.0
